In PubChem BioAssay (NCI) one finds growth inhibition data, which are given here for 40 compounds.

This is part of a sample that, as a whole, favours compounds with a hit. Of some 79,000 tested, about 15% had one in any assay. Calls of active or inactive are those of the source. No stated cut-off is given here; in the data, active means growth inhibition above about 70%; inactive means the rest. Where a SMILES comes first, the peptide text is derived from it. The star is where a group is joined. Boc = CC(C)(C)OC(=O)*; OBn = c1ccc(CO*)cc1

This assay is described as follows: NCI Yeast Anticancer Drug Screen. Data for the mlh1 rad18 strain (AID 175). As to conditions: S. cerevisiae mlh1 rad18 strain growth inhibition; at 50.0 µM; stronger effect = higher value. How it is done: Growth inhibition of yeast strains with defined genetic alterations is measured as a screen for potential anti-cancer activity. Selected strains with alterations in DNA damage repair or cell cycle control were exposed to compounds and growth inhibition was measured relative to vehicle treated controls. The strain used in this assay is mlh1 rad18
As for `COc1ccc(CC(=O)O)cc1OC`, the growth inhibition was 23.9% (inactive).

On to `O=C(SCc1ccccc1)N(c1ccccc1)c1ccccc1`, for which the growth inhibition was 5.3% (inactive).

As for `CCOC(=O)C(Nc1cc([N+](=O)[O-])ccc1C(=O)OC)(OC)C(=O)OCC`, the growth inhibition was 27.4% (inactive).

As to `O=c1cnc(=O)[nH][nH]1`, the growth inhibition was -5.4% (inactive).

Turning to `COc1c(OC)c(C2(O)C(=O)N(C)c3ccccc32)c2c(c1C1(O)C(=O)N(C)c3ccccc31)OCO2` (stereo not given), the growth inhibition was 22.9% (inactive).

For the compound `C(=Nc1cccc2ccccc12)Nc1cccc2ccccc12`, the growth inhibition is 1.25% (inactive).

Consider `CC(=O)CC(=O)ON(C)C(C)=O`, for which the growth inhibition was -11.6% (inactive).

As for `COC(=O)C1C(O)C(C)C(O)OC1C(C)C(O)C(C)/C=C\C=C(/C)C(=O)Nc1c(C)c(OC(C)=O)c2c(c1O)C(=O)C(C)=C1OCOC(/C(C)=C/C(C)=O)=C12` (stereo not given), the growth inhibition was 17.6% (inactive).

Regarding `NN1CCCC(O)C1` (stereo not given), the growth inhibition is 5.4% (inactive).

Turning to `COc1ccc(/C(Cl)=C(\C=O)c2ccc(Cl)c(Cl)c2)cc1OC`, the growth inhibition was 43.1% (inactive).

Turning to `CC(C)=CCc1ccc2c(c1)CCCN2C`, the growth inhibition is 1.15% (inactive).

For the compound `CC1C=CC(O)[C@]2(CO)CC3(CCC12)OCCO3` (stereo not given in full), the growth inhibition was -16.3% (inactive).

On to `Cn1c(=O)c2c(ncn2CCNC(c2ccccc2)c2ccc(Br)cc2)n(C)c1=O` (stereo not given), for which the growth inhibition is 13.6% (inactive).

Turning to `Cc1cc(C)n(C2=NCCN2)n1`, the growth inhibition is -17.6% (inactive).

For the compound `O=C(CN(Cc1ccccc1)Cc1ccccc1)C(O)C1OC(c2ccccc2)OCC1O` (stereo not given), the growth inhibition was -4.1% (inactive).

`N#Cc1nc(CC(=O)/C=C/c2ccccc2)c(CC(=O)/C=C/c2ccccc2)nc1C#N`: the growth inhibition is 21.3% (inactive).

As for `C1=COC(C2NCCCN2)CC1` (stereo not given), the growth inhibition was -3.7% (inactive).

Turning to `O=C(/C=C\c1ccccc1)c1ccc(-c2cccc(-c3ccccc3)c2)cc1`, the growth inhibition was -11.1% (inactive).

In the case of `Brc1ccc(-c2[nH]c3ccccc3c2N=Nc2ccccc2)cc1`, the growth inhibition was -56.7% (inactive).

Regarding `N#CCCCCN1CCCCC1`, the growth inhibition was 13.6% (inactive).

`CCOC(=O)c1nc2ccc(C(F)(F)F)cc2nc1Nc1ccc(OC)c(OC)c1`: the growth inhibition was -8.75% (inactive).

In the case of `Cn1c(Cc2ccccc2)c([N+](=O)[O-])c(=O)n(C)c1=O`, the growth inhibition is -2.4% (inactive).

In the case of `O=C(c1ccccc1)C12CCCC(CC1)C2` (stereo not given), the growth inhibition is 0.65% (inactive).

As to `Cc1cc(OCCOC(=O)Nc2ccccc2C(F)(F)F)cc(C)c1Cl`, the growth inhibition is 10.8% (inactive).

Take `CC(NC(=O)CN)C(=O)O` (stereo not given): the growth inhibition is 4.4% (inactive).

As for `O=C(CCc1ccc(O)c(O)c1)NCCc1cc(OCc2ccccc2)cc(OCc2ccccc2)c1`, the growth inhibition is 73.1% (active).

As for `c1ccc(-c2sc(-c3ccccc3)c3c2C2CCC3C2)cc1`, the growth inhibition is -0.05% (inactive).

In the case of `C=C(C)C(O)CC(C)C` (stereo not given), the growth inhibition was 0.2% (inactive).

As to `OCC1SC(O)C(O)C(O)C1O` (stereo not given), the growth inhibition is 19.6% (inactive).

For `CC(NC(=O)C(NC(=O)OC(C)(C)C)C(C)C)C(=O)N1CCCC1C(=O)NCC(=O)NC(C(=O)NCC(=O)OCc1ccccc1)C(C)C` (stereo not given) (Boc-VAPGVG-OBn; configuration not given here), the growth inhibition was -48.4% (inactive).

In the case of `C/C(=N/N=C(N)N)c1cnn(C(=N)N)c1C`, the growth inhibition was 28.4% (inactive).

`OCCNc1nc(NCCO)c2cn[nH]c2n1`: the growth inhibition was 0.55% (inactive).

On to `O=C(NNC1=NCCN1Cc1ccccc1)c1cccc(Cl)c1`, for which the growth inhibition is 2.15% (inactive).

For the compound `C(=N\N1CCN(/N=C/c2ccc(OCc3ccccc3)cc2)CC1)/c1ccc(OCc2ccccc2)cc1`, the growth inhibition was -16.8% (inactive).

For the compound `O=C(Nc1ccccc1C(=O)N/N=C/c1ccccc1Cl)c1ccccc1Cl`, the growth inhibition was 4.1% (inactive).

Take `C=Nc1ccc(C)cc1`: the growth inhibition is -18.4% (inactive).

In the case of `O=S(=O)(O)c1cccc2c1oc1ccccc12`, the growth inhibition is -19% (inactive).

In the case of `N#Cc1ccc(CCc2ccccc2)cc1`, the growth inhibition is -2.05% (inactive).

For the compound `Cc1cc(C)[n+](C)c(/C=C/c2ccc([N+](=O)[O-])cc2)n1`, the growth inhibition is 23.2% (inactive).

With `CC(=O)CCCO`, the growth inhibition was -0.9% (inactive).
